Measured values published in PubChem BioAssay (NCI).
About 79,000 compounds went through this panel and 15% of them were active in at least one assay; those are over-represented in the sample as a whole. Values without a mark were called inactive. Activity calls are given as the source filed them. Rule as the data show it: active = growth inhibition above about 70%; inactive = the rest.

Test: NCI Yeast Anticancer Drug Screen. Data for the sgs1 strain (AID 173);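 also: 0% = growth of vehicle-only control cultures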
Conditions: S. cerevisiae sgs1 mutant, active compounds read high
Method: Growth inhibition of yeast strains with defined genetic alterations is measured as a screen for potential anti-cancer activity. Selected strains with alterations in DNA damage repair or cell cycle control were exposed to compounds and growth inhibition was measured relative to vehicle treated controls. The strain used in this assay is sgs1

CSc1ccc2c(c1)C(N1CCN(C)CC1)Cc1ccccc1S2 (stereo not given)
growth inhibition (at 1.2 µM): -34%
growth inhibition (at 3.7 µM): -84%
growth inhibition (at 11.0 µM): -27%
growth inhibition (at 33.0 µM): 70% (active)
growth inhibition (at 100.0 µM): 98% (active)

O=CC(=C(I)I)c1ccccc1
growth inhibition (at 1.2 µM): 56%
growth inhibition (at 3.7 µM): 79% (active)
growth inhibition (at 11.0 µM): 99% (active)
growth inhibition (at 33.0 µM): 99% (active)
growth inhibition (at 100.0 µM): 99% (active)

CC[C@]1(O)C[C@H]2CN(CCc3c([nH]c4ccccc34)[C@@](C(=O)OC)(c3cc4c(cc3OC)N(C)[C@H]3[C@@](O)(C(=O)OC)[C@H](OC(C)=O)[C@]5(CC)C=CCN6CC[C@]43[C@@H]65)C2)C1
growth inhibition (at 1.2 µM): 0%
growth inhibition (at 3.7 µM): -2%
growth inhibition (at 11.0 µM): 1%
growth inhibition (at 33.0 µM): 1%
growth inhibition (at 100.0 µM): -3%

COc1cc(C(C)(C)C)cc(OC)c1C(O)(c1c(OC)cc(C(C)(C)C)cc1OC)c1c(OC)cc(C(C)(C)C)cc1OC
growth inhibition (at 1.2 µM): -3%
growth inhibition (at 3.7 µM): 4%
growth inhibition (at 11.0 µM): 95% (active)
growth inhibition (at 33.0 µM): 95% (active)
growth inhibition (at 100.0 µM): 89% (active)

CCOc1nc(OCC)nc(-c2cccn2-c2ccccc2)n1
growth inhibition (at 1.2 µM): 16%
growth inhibition (at 3.7 µM): 15%
growth inhibition (at 11.0 µM): 14%
growth inhibition (at 33.0 µM): 43%
growth inhibition (at 100.0 µM): 95% (active)

COc1ccc(/C(=N/O)c2ccccc2C2=Nc3ccccc3C(NCc3ccccc3)O2)cc1C (stereo not given)
growth inhibition (at 1.2 µM): -2%
growth inhibition (at 3.7 µM): -2%
growth inhibition (at 11.0 µM): 2%
growth inhibition (at 33.0 µM): 45%
growth inhibition (at 100.0 µM): 95% (active)

O=Cn1c2ccccc2c2ccccc21
growth inhibition (at 1.2 µM): -32%
growth inhibition (at 3.7 µM): -37%
growth inhibition (at 11.0 µM): -8%
growth inhibition (at 33.0 µM): -15%
growth inhibition (at 100.0 µM): 57%

O=[N+]([O-])C(=C(NCc1ccccc1)NCc1ccccc1)C(Cl)=C(Cl)Cl
growth inhibition (at 1.2 µM): 1%
growth inhibition (at 3.7 µM): 7%
growth inhibition (at 11.0 µM): 15%
growth inhibition (at 33.0 µM): 39%
growth inhibition (at 100.0 µM): 83% (active)
